Among the data in publication PMC12864922, “TDP-43 directly inhibits mRNA accumulation in neurites through modulation of mRNA stability” are binding signal values, retold here.

Sequences and labels used below:
B1: ENSMUSG00000031028.648|Tub (ssRNA)
RNA: GGGAGUUCUACAGUCCGACGAUCGCUUCGAUAUCCGCAUGCUACCAGGUAGAGCAGAUGAGGCUGAAAUGUAGAGUGUUCUAUAGAGCAUCUCAGUAGCAUAGAAGGAGAAGCCCAGCUCCAACCUCCUGGACCCCAUACUGGUGACCAGCUUGGUGAGGACAGGCAAAAUUUCUCUAGCUGAGAGCACACUUAGCCAGUUUUCACGCCUAGAACAUAUAUGUCGAUUUGCACAUGAUUGUCUUUUCCUAUUUUGGAGUGGUCAGACAUUUUAUUUUUGUUCAAAAUUAUCUGGAGUUUUAGACUCUUGCGGUCGCACUAGUGUGGAAUUCUCGGGUGUCAAGG
B2: ENSMUSG00000032194.138|Kank2 (ssRNA)
RNA: GGGAGUUCUACAGUCCGACGAUCGCUUCGAUAUCCGCAUGCUAUGACUUGGAAAUGACCAACUUACAAGAAGUUAUGCUGACCUCCCUGUUCCCCACGGGGAGUGCUUGGCAGAGGAGACUACUUCUAGAAAUACUUUCAGACCUACAGACAAAAAAGAAAAAAGGCCAUUCCGGAGUGACUCCCAGCAUCACAGCCCAGAACCUCCUCCUCAAAGGAGAGUAAACAGAGACUGUGAUACUGACCAAGUACAGGCGCUCGCUAUGAAGCCCAUAUGUUCCUGAUUAAGAGCUGGCUGGCCUCACUCUUGCGGUCGCACUAGUGUGGAAUUCUCGGGUGUCAAGG
B3: ENSMUSG00000061578.1543|Ksr2 (ssRNA)
RNA: GGGAGUUCUACAGUCCGACGAUCGCUUCGAUAUCCGCAUGCUACACUAUGUAUAUUUGUAUAGAUCAUUUAUAAAGUUUUCUACACUUCUCAAAAAAAAAAAUAUUUCUAACCUUGGCUGUUGGACAGUCUGUGAGCCUGUGAGCCGGCAAGCCUGUUGUUUCUUGUGUUUAGUGCAAUGUUAGUGAGAAUCCAGUGUCUGAGUUAUUAAUGCCAAUAAAGAAUUUGAGAAUUACUGCAUCCGCUGCUGUCACUCCAGGUCAGAACUCUGCUGUUGUCUGUUGGAUGGAAGGAAGCUCCAGAGCUCUUGCGGUCGCACUAGUGUGGAAUUCUCGGGUGUCAAGG
B4: ENSMUSG00000058297.245|Spock2 (ssRNA)
RNA: GGGAGUUCUACAGUCCGACGAUCGCUUCGAUAUCCGCAUGCUAGCUAGGCCCUGAUGCCAUGCCUCAGCACGCCCUCAGACCUCCAGGCCGGGUGGAAGGGGCUUUUACCCAGAUGUCCUGUGGGGUUUUGUGUGUCUAUUGCUCCCCACUUCCCCCUCUCAAAGGAAAUUUCCUUGAUAUAUUUGAUGAAGAAUUCCUUACCUGGGCCUCUGAUACCCUUUGGUACGCGUACGUGUGUGUGGCGCGUAUACGUGUGUGUGUGUGUGUGUGUGUGUGUGUGUGUGUGUGUGUGUGAGAGAGAGCUCUUGCGGUCGCACUAGUGUGGAAUUCUCGGGUGUCAAGG
B5: ENSMUSG00000058297.246|Spock2 (ssRNA)
RNA: GGGAGUUCUACAGUCCGACGAUCGCUUCGAUAUCCGCAUGCUACCCUGAUGCCAUGCCUCAGCACGCCCUCAGACCUCCAGGCCGGGUGGAAGGGGCUUUUACCCAGAUGUCCUGUGGGGUUUUGUGUGUCUAUUGCUCCCCACUUCCCCCUCUCAAAGGAAAUUUCCUUGAUAUAUUUGAUGAAGAAUUCCUUACCUGGGCCUCUGAUACCCUUUGGUACGCGUACGUGUGUGUGGCGCGUAUACGUGUGUGUGUGUGUGUGUGUGUGUGUGUGUGUGUGUGUGUGUGAGAGAGAGAGAGAGCUCUUGCGGUCGCACUAGUGUGGAAUUCUCGGGUGUCAAGG
B6: ENSMUSG00000058297.244|Spock2 (ssRNA)
RNA: GGGAGUUCUACAGUCCGACGAUCGCUUCGAUAUCCGCAUGCUAUGAGCAGCUAGGCCCUGAUGCCAUGCCUCAGCACGCCCUCAGACCUCCAGGCCGGGUGGAAGGGGCUUUUACCCAGAUGUCCUGUGGGGUUUUGUGUGUCUAUUGCUCCCCACUUCCCCCUCUCAAAGGAAAUUUCCUUGAUAUAUUUGAUGAAGAAUUCCUUACCUGGGCCUCUGAUACCCUUUGGUACGCGUACGUGUGUGUGGCGCGUAUACGUGUGUGUGUGUGUGUGUGUGUGUGUGUGUGUGUGUGUGUGUGAGCUCUUGCGGUCGCACUAGUGUGGAAUUCUCGGGUGUCAAGG
B7: ENSMUSG00000058297.242|Spock2 (ssRNA)
RNA: GGGAGUUCUACAGUCCGACGAUCGCUUCGAUAUCCGCAUGCUAAGGGGACCACACUGAGCAGCUAGGCCCUGAUGCCAUGCCUCAGCACGCCCUCAGACCUCCAGGCCGGGUGGAAGGGGCUUUUACCCAGAUGUCCUGUGGGGUUUUGUGUGUCUAUUGCUCCCCACUUCCCCCUCUCAAAGGAAAUUUCCUUGAUAUAUUUGAUGAAGAAUUCCUUACCUGGGCCUCUGAUACCCUUUGGUACGCGUACGUGUGUGUGGCGCGUAUACGUGUGUGUGUGUGUGUGUGUGUGUGUGUGUGUGCUCUUGCGGUCGCACUAGUGUGGAAUUCUCGGGUGUCAAGG
B8: ENSMUSG00000058297.239|Spock2 (ssRNA)
RNA: GGGAGUUCUACAGUCCGACGAUCGCUUCGAUAUCCGCAUGCUAGAACGGUGUAUCUAUCAGAGGGGACCACACUGAGCAGCUAGGCCCUGAUGCCAUGCCUCAGCACGCCCUCAGACCUCCAGGCCGGGUGGAAGGGGCUUUUACCCAGAUGUCCUGUGGGGUUUUGUGUGUCUAUUGCUCCCCACUUCCCCCUCUCAAAGGAAAUUUCCUUGAUAUAUUUGAUGAAGAAUUCCUUACCUGGGCCUCUGAUACCCUUUGGUACGCGUACGUGUGUGUGGCGCGUAUACGUGUGUGUGUGUGUGCUCUUGCGGUCGCACUAGUGUGGAAUUCUCGGGUGUCAAGG
B9: ENSMUSG00000058297.243|Spock2 (ssRNA)
RNA: GGGAGUUCUACAGUCCGACGAUCGCUUCGAUAUCCGCAUGCUACCACACUGAGCAGCUAGGCCCUGAUGCCAUGCCUCAGCACGCCCUCAGACCUCCAGGCCGGGUGGAAGGGGCUUUUACCCAGAUGUCCUGUGGGGUUUUGUGUGUCUAUUGCUCCCCACUUCCCCCUCUCAAAGGAAAUUUCCUUGAUAUAUUUGAUGAAGAAUUCCUUACCUGGGCCUCUGAUACCCUUUGGUACGCGUACGUGUGUGUGGCGCGUAUACGUGUGUGUGUGUGUGUGUGUGUGUGUGUGUGUGUGUGUGCUCUUGCGGUCGCACUAGUGUGGAAUUCUCGGGUGUCAAGG
B10: ENSMUSG00000058297.241|Spock2 (ssRNA)
RNA: GGGAGUUCUACAGUCCGACGAUCGCUUCGAUAUCCGCAUGCUAUAUCAGAGGGGACCACACUGAGCAGCUAGGCCCUGAUGCCAUGCCUCAGCACGCCCUCAGACCUCCAGGCCGGGUGGAAGGGGCUUUUACCCAGAUGUCCUGUGGGGUUUUGUGUGUCUAUUGCUCCCCACUUCCCCCUCUCAAAGGAAAUUUCCUUGAUAUAUUUGAUGAAGAAUUCCUUACCUGGGCCUCUGAUACCCUUUGGUACGCGUACGUGUGUGUGGCGCGUAUACGUGUGUGUGUGUGUGUGUGUGUGUGUGCUCUUGCGGUCGCACUAGUGUGGAAUUCUCGGGUGUCAAGG
B11: ENSMUSG00000058297.242|Spock2|105:111;209:217;228:260 (ssRNA)
RNA: GGGAGUUCUACAGUCCGACGAUCGCUUCGAUAUCCGCAUGCUAAGGGGACCACACUGAGCAGCUAGGCCCUGAUGCCAUGCCUCAGCACGCCCUCAGACCUCCAGGCCGGGUGGAAGGGGCUUUUACCCAGAUGUCCUGUGGGGUUUACACACACUAUUGCUCCCCACUUCCCCCUCUCAAAGGAAAUUUCCUUGAUAUAUUUGAUGAAGAAUUCCUUACCUGGGCCUCUGAUACCCUUUGGUACGCGUACCACACACACGCGCGUAUACCACACACACACACACACACACACACACACACACCUCUUGCGGUCGCACUAGUGUGGAAUUCUCGGGUGUCAAGG
B12: ENSMUSG00000058297.240|Spock2 (ssRNA)
RNA: GGGAGUUCUACAGUCCGACGAUCGCUUCGAUAUCCGCAUGCUAUGUAUCUAUCAGAGGGGACCACACUGAGCAGCUAGGCCCUGAUGCCAUGCCUCAGCACGCCCUCAGACCUCCAGGCCGGGUGGAAGGGGCUUUUACCCAGAUGUCCUGUGGGGUUUUGUGUGUCUAUUGCUCCCCACUUCCCCCUCUCAAAGGAAAUUUCCUUGAUAUAUUUGAUGAAGAAUUCCUUACCUGGGCCUCUGAUACCCUUUGGUACGCGUACGUGUGUGUGGCGCGUAUACGUGUGUGUGUGUGUGUGUGUGCUCUUGCGGUCGCACUAGUGUGGAAUUCUCGGGUGUCAAGG
B13: ENSMUSG00000004113.29|Cacna1b (ssRNA)
RNA: GGGAGUUCUACAGUCCGACGAUCGCUUCGAUAUCCGCAUGCUACACUCACCUUUGAAGAGGCAGUGGCCACCAACUCUGGCCGCUCCUCCAGGACUUCCUAUGUGUCCUCCCUCACUUCCCAAUCCCACCCUCUCCGCCGUGUACCCAAUGGCUAUCACUGCACUUUGGGACUCAGCACUGGCGUCCGGGCGCGGCACAGCUACCACCACCCCGAUCAGGACCACUGGUGCUAGCUGCACCACGACCACCCAUGUACCAGCUCCAUGGGUGAGGGUUCCAGUUGAUGAGUUUUAUCAUCCGCUCUCUUGCGGUCGCACUAGUGUGGAAUUCUCGGGUGUCAAGG

Whole data set: some 9,900 sequences, median “r (bound/input frequency ratio)” near 0.7, cut for the highest 2% near 6.5. Only a selection was taken, and the highest values are over-represented in it overall.

TDP-43, sequence (Q13148 whole entry): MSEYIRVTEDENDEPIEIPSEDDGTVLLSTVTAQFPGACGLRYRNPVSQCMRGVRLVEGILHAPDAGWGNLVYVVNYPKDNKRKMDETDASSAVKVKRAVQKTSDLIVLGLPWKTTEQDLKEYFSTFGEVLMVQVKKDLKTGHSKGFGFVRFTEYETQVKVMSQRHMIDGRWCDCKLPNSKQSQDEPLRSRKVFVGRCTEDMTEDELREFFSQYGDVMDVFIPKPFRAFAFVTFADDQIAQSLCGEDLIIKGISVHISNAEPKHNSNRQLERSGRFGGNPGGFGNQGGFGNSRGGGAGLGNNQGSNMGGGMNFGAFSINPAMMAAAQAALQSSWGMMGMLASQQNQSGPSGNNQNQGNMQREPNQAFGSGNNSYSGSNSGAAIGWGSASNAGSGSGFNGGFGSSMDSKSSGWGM

For the assay, the target named is TDP-43 (Homo sapiens, UniProt Q13148 1-414). Put plainly: RNA Bind-n-Seq with designed 260-mer pool; 25 mM Tris-HCl, 150 mM KCl, 3 mM MgCl2, BSA (printed 500 mg/mL), 20 units/mL SUPERase IN; pH not stated; 500 nM RNA pool, 1 h, 4 C; TDP-43 5, 50, 500 nM; high values mean tight binding. The following applies: protein: recombinant; tags: SBP (GST cleaved off with PreScission; pGEX-GST-SBP). The method, boiled down:
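Streptavidin beads captured recombinant SBP-tagged TDP-43 at 5, 50 or 500 nM, and the beads were incubated for 1 h at 4 °C with 500 nM of an in vitro-transcribed pool of 260-nt 3′ UTR oligos in 25 mM Tris-HCl, 150 mM KCl, 3 mM MgCl2, BSA and SUPERase IN. After washing, bound RNA was eluted with biotin, reverse transcribed, PCR-amplified and sequenced. Binding is reported as R, the mapped-read-normalized abundance of each oligo in the bound sample divided by its abundance in the input. Two independent protein batches served as duplicates.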
Consider B1, for which the binding signal was 0.252 R (bound/input frequency ratio).

With B2, the binding signal was 0.253 R (bound/input frequency ratio).

As to B3, the binding signal is 0.902 R (bound/input frequency ratio).

For B4, the binding signal is 9.24 R (bound/input frequency ratio).

In the case of B5, the binding signal was 2.94 R (bound/input frequency ratio).

In the case of B6, the binding signal was 3.2 R (bound/input frequency ratio).

Consider B7, for which the binding signal was 6.94 R (bound/input frequency ratio).

Take B8: the binding signal was 3.69 R (bound/input frequency ratio).

With B9, the binding signal was 6.55 R (bound/input frequency ratio).

Take B10: the binding signal is 6.46 R (bound/input frequency ratio).

B11: the binding signal was 4.83 R (bound/input frequency ratio).

For B12, the binding signal is 5.45 R (bound/input frequency ratio).

With B13, the binding signal is 0.399 R (bound/input frequency ratio).
